Some test systems named below: HCT-15 colon; HT29 colon; SNB-75 CNS; SNB-19 CNS; U251 CNS; PC-3 prostate; SK-MEL-5 melanoma; UACC-62 melanoma; SK-MEL-28 melanoma; LOX IMVI melanoma.
Common to all, as to assay: NCI-60 one-dose screen, 48 h (100 = growth as untreated, 0 = no growth, -100 = all killed)
Conditions in all cases: 10 µM unless noted

The panel holds about 83,000 compounds, 20% with a hit somewhere; the sample as a whole holds those more often.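 Treatment: one concentration, 48 hours, 96-well format. Scoring: percent growth, with anything below 10 considered active.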 Values without a mark were called inactive. Active and inactive are the calls of the source.

Take `CCN(CC)CCN1C(=O)c2c(c3c4cccnc4[nH]c3c3ccc4ccccc4c23)C1=O`: the growth is 58.7% in the assay with HCT-15 colon; 66.7% in the assay on HT29 colon; 54.3% in the assay with SNB-75 CNS; 59.5% in the assay on SNB-19 CNS; 63.5% with U251 CNS; 59.2% in the assay with PC-3 prostate. Besides, the values for the growth in the assay with SK-MEL-5 melanoma, in the assay with UACC-62 melanoma and with SK-MEL-28 melanoma were 80%, 69.2% and 106%, respectively.

For `O=C(NNc1nc2cc(F)c(F)cc2n2cccc12)c1ncccn1`, the growth was 28.8% in the assay with HCT-15 colon; 34.3% with HT29 colon; -1.51% (active) in the assay on SNB-75 CNS; 25.8% with SNB-19 CNS; 18.3% in the assay on U251 CNS; 32.4% in the assay on PC-3 prostate. In addition, the growth with SK-MEL-5 melanoma is -70.7% (active); with LOX IMVI melanoma, 16.1%; in the assay on SK-MEL-28 melanoma it was 25.7%.

With `CC1CCN(S(=O)(=O)c2ncsc2-c2ccccc2)CC1`, the growth in the assay with HCT-15 colon was 79%; in the assay on HT29 colon it was 88.5%; in the assay with SNB-75 CNS, 55.6%; with SNB-19 CNS, 83%; in the assay with U251 CNS it was 57.9%; in the assay on PC-3 prostate, 80.8%. Besides, the growth is 96.8% in the assay with SK-MEL-5 melanoma, 96.5% in the assay on UACC-62 melanoma and 75.3% in the assay on SK-MEL-28 melanoma.

For the compound `COc1ccc(-c2nc3cc(Cl)c(Cl)cc3n2CC(=O)N=Nc2c(O)[nH]c3ccc(Br)cc23)cc1`, the growth with HCT-15 colon is -44.8% (active); in the assay on HT29 colon, -24% (active); in the assay with SNB-75 CNS it was 47.3%; with SNB-19 CNS, 22%; in the assay with U251 CNS, -58% (active); in the assay on PC-3 prostate, -47.1% (active). In addition, the growth is 51.5% in the assay on SK-MEL-5 melanoma, 4.88% (active) in the assay on UACC-62 melanoma, -77.9% (active) in the assay with LOX IMVI melanoma and -66.9% (active) in the assay with SK-MEL-28 melanoma.

`COC(=O)c1nc(-c2ccc(C)cc2)oc1S(=O)(=O)N1CCN(c2oc(-c3ccccc3)nc2C#N)CC1`: the growth in the assay on HCT-15 colon was 98.6%; in the assay on HT29 colon it was 111%; with SNB-75 CNS, 100%; in the assay on SNB-19 CNS, 94.6%; in the assay on U251 CNS it was 99.4%; in the assay on PC-3 prostate, 99%. The growth is 100% in the assay on SK-MEL-5 melanoma and 89.7% with LOX IMVI melanoma.

In the case of `O=C(c1cccc(F)c1)n1ccc2cc(NC(=S)Nc3cccnc3)ccc21`, the growth in the assay with HCT-15 colon was 89.6%; in the assay with HT29 colon it was 103%; in the assay on SNB-75 CNS, 90.6%; in the assay on SNB-19 CNS, 86.5%; with U251 CNS, 95.1%; in the assay on PC-3 prostate, 96.5%. Further, the figures for the growth in the assay on SK-MEL-5 melanoma, in the assay on LOX IMVI melanoma and in the assay on SK-MEL-28 melanoma were 99.6%, 99% and 106%, respectively.

For `O=C1c2c(c3c4cccnc4[nH]c3c3ccc4ccccc4c23)C(=O)N1CCN1CCNCC1`, the growth in the assay with HCT-15 colon is 3.44% (active); in the assay with HT29 colon, 57.9%; in the assay on SNB-75 CNS, 84%; in the assay on SNB-19 CNS, 76.3%; with U251 CNS, 56.2%; with PC-3 prostate, 66.8%. In addition, the growth with SK-MEL-5 melanoma was 91.7%; in the assay with UACC-62 melanoma, 79.6%; with SK-MEL-28 melanoma, 108%.

Consider `CCN1C(=O)N(CC)C2SC(N/N=C/c3cccs3)=NC21` (configuration not stated), for which the growth with HCT-15 colon is 14.8%; with HT29 colon it was 1.59% (active); in the assay with SNB-75 CNS, 50.6%; with SNB-19 CNS, 25.9%; in the assay on U251 CNS, 10.2%; in the assay with PC-3 prostate, 28.4%. Besides, the values for the growth in the assay with SK-MEL-5 melanoma, in the assay with LOX IMVI melanoma and in the assay on SK-MEL-28 melanoma were -5.21% (active), 8.77% (active) and 54.2%, respectively.

With `COc1ccc(-c2nc(SCC(C)C)nc(N/N=C\c3cccc([N+](=O)[O-])c3)c2C#N)cc1`, the growth with HCT-15 colon was 46.3%; in the assay with HT29 colon, 49.9%; with SNB-75 CNS it was -11.2% (active); with SNB-19 CNS, 38.6%; with U251 CNS, 13%; in the assay with PC-3 prostate, 55.2%. Also, the growth was 68.3% with SK-MEL-5 melanoma, 75.6% in the assay with UACC-62 melanoma and 77.7% in the assay with SK-MEL-28 melanoma.

`NS(=O)(=O)c1ccc(-n2cc(CC=O)nn2)cc1`: the growth in the assay on HCT-15 colon was 99.8%; in the assay on HT29 colon, 101%; in the assay on SNB-75 CNS, 90.1%; in the assay on SNB-19 CNS it was 102%; with U251 CNS, 102%; in the assay on PC-3 prostate, 100%. The growth in the assay with SK-MEL-5 melanoma is 100%; in the assay with LOX IMVI melanoma it was 98.9%.

With `Cc1ccc(-c2csc(N/N=C/c3nc4ccccc4n3C3CC3)n2)cc1`, the growth is 80.6% with HCT-15 colon; 92.2% in the assay with HT29 colon; 22% in the assay on SNB-75 CNS; 81.2% in the assay on SNB-19 CNS; 43.8% in the assay with U251 CNS; 61.6% in the assay on PC-3 prostate. Moreover, the growth in the assay on SK-MEL-5 melanoma was 5.51% (active); in the assay with UACC-62 melanoma, 95.1%; in the assay with SK-MEL-28 melanoma it was 103%.

Turning to `C#C[C@]1(O)CC[C@H]2[C@@H]3CC=C4c5sc(Nc6cccc(Cl)n6)nc5CC[C@]4(C)[C@H]3CC[C@@]21C`, the growth in the assay on HCT-15 colon was -66.9% (active); with HT29 colon, 3.69% (active); in the assay on SNB-75 CNS, -25% (active); with SNB-19 CNS, -1.43% (active); in the assay on U251 CNS, 4.83% (active); with PC-3 prostate, 4.35% (active). For the same compound, the growth was -90.7% (active) in the assay with SK-MEL-5 melanoma, -14.4% (active) with UACC-62 melanoma and -59.9% (active) in the assay on SK-MEL-28 melanoma.

Take `COc1ccc(N)cc1C(=O)Nc1cccc(-c2cc(=O)c3c(OC)c(OC)c(OC)cc3o2)c1`: the growth was 44.7% in the assay with HCT-15 colon; 56.5% with HT29 colon; 93.1% in the assay on SNB-75 CNS; 76.6% in the assay on SNB-19 CNS; 49.9% in the assay with U251 CNS; 74.1% in the assay with PC-3 prostate. For the same compound, the growth with SK-MEL-5 melanoma is 41%; with UACC-62 melanoma it was 61.2%; with LOX IMVI melanoma, 44.3%; in the assay with SK-MEL-28 melanoma it was 86.6%.

In the case of `COc1ccc([C@@H]2[C@@H](O)C(=O)N2c2cc(OC)c(OC)c(OC)c2)cc1`, the growth was 12.4% in the assay with HCT-15 colon; 1.28% (active) in the assay with HT29 colon; 50.7% with SNB-75 CNS; 31.6% in the assay on SNB-19 CNS; 4.38% (active) with U251 CNS; 16.2% in the assay with PC-3 prostate. For the same compound, the growth in the assay with SK-MEL-5 melanoma is -28.6% (active); in the assay on UACC-62 melanoma, 20.3%; in the assay with LOX IMVI melanoma, 16.3%; in the assay with SK-MEL-28 melanoma it was 61%.
